Measured values as given in PubChem BioAssay.
Active and inactive are the calls of the source.

What was measured:
[1] = test system: Human papillomavirus type 1a protein E7 (residues 44-93); assay: HPV1a E7 fragment binders on microarrays, primary screen, biochemical, small-molecule microarray, residues 44-93, 635 nm fluorescence (AID 1108); details: small-molecule microarray binding, fluorescence 635 nm; higher = more signal;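 note: E7 fragment applied at 1 µg/mL in TBST for 1 h at 4 C; score combines spot fluorescence with its signal to noise ratio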
[2] = modulators of HCV replicon luciferase signal, primary screen, HCV replication inhibitor project, Huh7 cells, luciferase reporter (AID 1109); details: 48 h, higher = more signal;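 note: huh7 hepatoma cells harbouring a luciferase neomycin HCV replicon reporter; luciferase luminescence as measure of HCV replicon replication; test concentration not given here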
[3] = molecular target: Left-right determination factor 2 (Homo sapiens) (UniProt O00292); assay: LEFTY2 binders on small-molecule microarrays, primary screen, biochemical, small-molecule microarray, 635 nm fluorescence scan (AID 1110); details: LEFTY2 binding, higher = more signal
Chain of Left-right determination factor 2 (Homo sapiens) (O00292 whole entry, looked up): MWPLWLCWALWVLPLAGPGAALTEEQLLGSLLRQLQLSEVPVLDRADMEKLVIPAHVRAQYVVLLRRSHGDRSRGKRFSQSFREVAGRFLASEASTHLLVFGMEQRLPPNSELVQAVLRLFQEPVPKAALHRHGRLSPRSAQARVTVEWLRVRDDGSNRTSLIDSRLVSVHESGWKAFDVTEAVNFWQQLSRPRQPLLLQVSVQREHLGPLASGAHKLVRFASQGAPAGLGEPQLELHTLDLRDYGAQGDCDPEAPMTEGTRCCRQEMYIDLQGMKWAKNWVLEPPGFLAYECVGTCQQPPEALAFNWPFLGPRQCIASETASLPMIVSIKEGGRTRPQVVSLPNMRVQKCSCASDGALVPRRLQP

[4] = molecular target: Calmodulin-1 (Homo sapiens) (UniProt P0DP23); assay: CALM1 binders on microarrays, EGTA buffer, profiling panel, biochemical, small-molecule microarray, Cy5-labelled CALM1 (AID 1111); details: Cy5-CALM1 binding fluorescence, higher = more signal;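 note: labelled calmodulin applied in Tris saline Tween buffer holding calcium plus EGTA and DTT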
[5] = molecular target: Calmodulin-1 (Homo sapiens) (UniProt P0DP23); assay: calcium-bound CALM1 binders on microarrays, profiling panel, artefact control for SMM control-protein annotation, biochemical, small-molecule microarray, Cy5-labelled CALM1, plus calcium (AID 1112); details: Cy5-CALM1 binding fluorescence, higher = more signal;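 note: score merges spot fluorescence with signal to noise from triplicate slides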
[6] = small-molecule microarray binders of probe aWnt5a, primary screen, biochemical, biotinylated probe, 635/667 nm fluorescence (AID 1113); details: higher = more signal;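 note: score merges 667 nm fluorescence intensity with signal-to-noise per printed feature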
[7] = small-molecule microarray binders of probe aShh, primary screen, biochemical, biotinylated probe, 635/667 nm fluorescence (AID 1114); details: higher = more signal;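 note: probe is biotin-labelled aShh protein from a stem cell growth factor screen; measures binding of labelled protein to compounds printed on the slide; score merges feature fluorescence at 667 nm with signal-to-noise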
[8] = small-molecule microarray binders of probe aNog, primary screen, biochemical, biotinylated probe, 635/667 nm fluorescence (AID 1115); details: higher = more signal;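 note: probe is biotinylated aNog protein used at 0.15 µg/mL for 1 h at 4 C; z-score combines 667 nm fluorescence of each spot with its signal to noise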
[9] = molecular target: Torsin-1A-interacting protein 1 (Homo sapiens) (UniProt Q5JTV8); assay: LAP1 binders from COS7 cell lysate, primary screen, small-molecule microarray, 635/667 nm fluorescence (AID 1116); details: COS7-hLAP1 lysate binding, 635 nm fluorescence, higher = more signal
Chain of Torsin-1A-interacting protein 1 (Homo sapiens) (Q5JTV8 whole entry, looked up): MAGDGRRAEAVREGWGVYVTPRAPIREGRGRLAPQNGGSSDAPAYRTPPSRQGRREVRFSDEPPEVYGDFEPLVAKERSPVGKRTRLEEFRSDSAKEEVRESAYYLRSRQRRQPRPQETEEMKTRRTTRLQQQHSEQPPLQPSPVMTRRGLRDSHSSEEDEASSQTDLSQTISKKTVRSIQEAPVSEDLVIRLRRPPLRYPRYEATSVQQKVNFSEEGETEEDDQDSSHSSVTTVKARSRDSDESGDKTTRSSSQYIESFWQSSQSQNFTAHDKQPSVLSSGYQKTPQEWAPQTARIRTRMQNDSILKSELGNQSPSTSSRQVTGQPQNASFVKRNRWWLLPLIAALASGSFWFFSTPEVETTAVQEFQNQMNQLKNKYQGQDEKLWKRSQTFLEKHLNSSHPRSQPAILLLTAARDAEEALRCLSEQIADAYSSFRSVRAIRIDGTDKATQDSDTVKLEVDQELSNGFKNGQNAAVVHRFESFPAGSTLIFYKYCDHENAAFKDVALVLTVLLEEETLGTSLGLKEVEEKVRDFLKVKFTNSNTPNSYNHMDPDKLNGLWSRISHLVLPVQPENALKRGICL

[10] = molecular target: Alpha-bungarotoxin (Bungarus multicinctus) (UniProt P60615); assay: alpha-bungarotoxin binders on microarray, profiling panel, artefact control for SMM control protein annotation, biochemical, small-molecule microarray, Alexa647 label, 635/667 nm fluorescence (AID 1117); details: alpha-BTX-A647 binding fluorescence, higher = more signal
Chain of Alpha-bungarotoxin (Bungarus multicinctus) (P60615 whole entry, looked up): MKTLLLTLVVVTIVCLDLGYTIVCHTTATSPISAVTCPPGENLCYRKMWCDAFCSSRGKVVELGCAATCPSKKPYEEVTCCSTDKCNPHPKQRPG

[11] = molecular target: Albumin (Bos taurus) (UniProt P02769); assay: bovine serum albumin binders on microarray, profiling panel, artefact control for SMM control protein annotation, biochemical, small-molecule microarray, Alexa647 label, 635/667 nm fluorescence (AID 1118); details: BSA-A647 binding, fluorescence 635 nm, higher = more signal;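 note: score merges 667 nm emission intensity and signal-to-noise per printed compound spot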
Chain of Albumin (Bos taurus) (P02769 whole entry, looked up): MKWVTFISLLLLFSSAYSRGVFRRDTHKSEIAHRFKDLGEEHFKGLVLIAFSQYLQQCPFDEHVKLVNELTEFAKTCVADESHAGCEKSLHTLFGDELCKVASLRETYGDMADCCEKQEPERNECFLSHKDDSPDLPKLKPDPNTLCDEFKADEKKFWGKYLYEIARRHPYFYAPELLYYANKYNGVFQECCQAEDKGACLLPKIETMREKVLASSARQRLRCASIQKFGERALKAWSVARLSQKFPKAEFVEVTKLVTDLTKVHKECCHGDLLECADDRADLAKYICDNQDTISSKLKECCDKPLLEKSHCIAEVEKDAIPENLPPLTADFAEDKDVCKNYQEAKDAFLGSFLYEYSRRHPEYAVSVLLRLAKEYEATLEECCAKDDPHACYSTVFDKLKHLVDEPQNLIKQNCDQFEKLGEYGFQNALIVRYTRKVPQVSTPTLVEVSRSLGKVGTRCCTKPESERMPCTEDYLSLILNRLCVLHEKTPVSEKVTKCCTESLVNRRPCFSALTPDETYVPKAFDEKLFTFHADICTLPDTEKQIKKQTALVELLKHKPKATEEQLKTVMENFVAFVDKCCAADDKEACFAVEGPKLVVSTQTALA

[12] = small-molecule microarray binders of probe aXIP, primary screen, biochemical, NeuroSMM set, 635/667 nm fluorescence (AID 1119); details: higher = more signal, called active from +8 up or from −8 down;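 note: probe is the protein aXip251-270 applied at 1 µg/mL to compound-printed slides; binding of probe to printed compounds measured as 667 nm fluorescence plus signal to noise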
[13] = small-molecule binders of probe aNOTCH3, primary screen, biochemical, small-molecule microarray, 635/667 nm fluorescence (AID 1120); details: higher = more signal;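 note: probe is a biotin-tagged antibody raised against NOTCH3 rather than NOTCH3 protein; score merges spot fluorescence near 667 nm with spot signal to noise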
[14] = small-molecule binders of probe aNOTCH2, primary screen, biochemical, small-molecule microarray, 635/667 nm fluorescence (AID 1121); details: higher = more signal;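 note: score merges feature fluorescence read at 667 nm with its signal to noise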
[15] = molecular target: Carbonic anhydrase 2 (Homo sapiens) (UniProt P00918); assay: CAII small-molecule binders, profiling panel, biochemical, small-molecule microarray, Alexa647-labelled CAII (AID 1122); details: CAII-A647 binding fluorescence, higher = more signal
[16] = COS7 lysate on small-molecule microarray, probe aHis, 635 nm (AID 1123); details: COS7 cell lysate, fluorescence, higher = more signal;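 note: z-score combines 667nm fluorescence intensity with signal-to-noise per printed compound spot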
[17] = compound binding in COS7 lysate, probe aLAP1, primary screen, cell lysate, small-molecule microarray (AID 1124); details: probe aLAP1, fluorescence, higher = more signal;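 note: lysate comes from COS7 cells expressing LAP1 and is applied at 0.3 µg/mL; score merges spot fluorescence near 667 nm with signal-to-noise over triplicate slides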
[18] = test system: Sam68 (KHDRBS1); assay: Sam68 small-molecule binders, primary screen, biochemical, small-molecule microarray, 635 nm fluorescence (AID 1125); details: small-molecule microarray binding, higher = more signal;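 note: score merges 667 nm channel intensity with signal to noise over triplicate slides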
[19] = test system: Chordin-like protein 2 (CHRDL2); assay: CHRDL2 small-molecule binders, primary screen, biochemical, small-molecule microarray, 635 nm fluorescence (AID 1126); details: small-molecule microarray binding, fluorescence 635 nm; higher = more signal;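 note: printed compound slides probed with Chrdl2 protein at 4 µg/mL for 1 h at 4 C; score merges 667 nm emission intensity with signal to noise over three replicate slides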
[20] = molecular target: Concanavalin-A (Canavalia ensiformis) (UniProt P02866); assay: ConA small-molecule binders, primary screen, artefact control for SMM control protein annotation, biochemical, small-molecule microarray, Alexa647 label, 635 nm (AID 1127); details: ConA-A647 binding fluorescence, higher = more signal;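 note: z combines 667 nm emission intensity with signal-to-noise across three replicate slides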
Chain of Concanavalin-A (Canavalia ensiformis) (P02866 whole entry, looked up): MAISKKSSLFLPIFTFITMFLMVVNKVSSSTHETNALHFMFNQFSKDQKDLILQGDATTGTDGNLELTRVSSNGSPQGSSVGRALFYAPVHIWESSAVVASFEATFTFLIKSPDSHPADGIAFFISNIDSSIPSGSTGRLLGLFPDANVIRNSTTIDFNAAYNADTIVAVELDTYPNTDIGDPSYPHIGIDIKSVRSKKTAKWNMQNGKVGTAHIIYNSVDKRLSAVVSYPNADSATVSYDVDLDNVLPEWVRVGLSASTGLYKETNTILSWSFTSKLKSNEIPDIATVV

Row | Compound | composite z-score [1] | z-score [2] | composite z-score [3] | composite z-score [4] | composite z-score [5] | composite z-score [6] | composite z-score [7] | composite z-score [8] | composite z-score [9] | composite z-score [10] | composite z-score [11] | composite Z-score [12] | composite z-score [13] | composite z-score [14] | composite z-score [15] | composite z-score [16] | composite z-score [17] | composite z-score [18] | composite z-score [19] | composite z-score [20]
1 | COC(=O)C1=CC(CCCO)=CC(C2CC2)N(C)C=C1C(=O)OC (stereo not given) | -0.105 | -0.902 | -0.087 | 0.727 | 0.295 | -0.184 | 0.449 | -0.328 | 1.03 | -0.24 | 1.04 | 0.856 (inactive) | -0.0108 | -0.0668 | 0.97 | 1.09 | 0.687 | 0.0065 | -0.761 | 0.0472
2 | CC(C)[Si](C#C[Si](C(C)C)(C(C)C)C(C)C)(O[C@H](C)c1cn([C@H](CO)Cc2ccccc2)nn1)C(C)C | 0.534 | -0.677 | 0.182 | -0.0641 | -0.393 | -0.0924 | -0.0977 | -0.122 | 0.227 | -0.0846 | 0.544 | -0.397 (inactive) | -0.0699 | -0.145 | 0.0728 | 0.713 | -0.268 | 0.193 | 0.498 | 1.03
3 | CCCCCCc1nc(C2CC2)cc2c1[Si](C(C)C)(C(C)C)O[C@H]2c1ccccc1 | -1.1 | -0.0742 | 0.359 | -0.806 | -0.852 | -0.154 | -0.157 | -0.422 | -0.186 | -0.271 | -0.948 | -0.228 (inactive) | -0.0647 | -0.126 | -0.324 | -0.724 | 0.649 | -0.698 | 0.21 | 0.327
4 | O=C1C2C=CC(C(O)c3ccccc3)N(Nc3ccccc3F)C2C(=O)N1c1ccccc1 (stereo not given) | 0.188 | -0.384 | -0.0935 | 0.0824 | -0.537 | -0.15 | -0.0626 | -0.341 | 0.178 | 0.204 | 0.571 | -0.158 (inactive) | -0.0879 | -0.126 | 0.811 | 0.737 | 0.34 | 0.246 | 0.18 | 0.532
5 | C=CCN1C(=O)[C@@]2(CCS(=O)(=O)c3ccccc3)N=C(c3ccc(OCCCO)cc3)O[C@H]2c2ccccc21 | 1.42 | -1.97 | 0.876 | 1.94 | -0.313 | 0.0215 | -0.304 | 0.906 | 0.791 | 1.22 | -0.567 | -0.101 (inactive) | -0.0302 | -0.0664 | 0.277 | 2.53 | 0.207 | 0.988 | 0.83 | 1.12
6 | CCOC(=O)C1=CC[C@@H](c2ccccc2C(F)(F)F)N(S(=O)(=O)c2ccc(C)cc2)[C@H]1c1ccc(C#N)cc1 | 0.325 | 0.65 | 0.327 | 1.63 | 0.697 | -0.0152 | -0.283 | -0.301 | 0.408 | 0.969 | 0.733 | -0.554 (inactive) | 0.223 | -0.0211 | 0.675 | 0.791 | 1.25 | 0.892 | 0.475 | 1.11
7 | CCOC(=O)C[C@H]1[C@H](OC(=O)Cc2ccc3c(c2)OCO3)[C@@H](NC(=O)Cc2ccc(OC)cc2)c2cc(OCCCO)ccc2N1C(=O)c1ccc2ccccc2n1 | 0.189 | -0.763 | 0.155 | -0.22 | -0.0545 | -0.0792 | 0.23 | -0.134 | 0.526 | 0.424 | 0.857 | -0.802 (inactive) | -0.0768 | -0.11 | 0.154 | 1.15 | 0.199 | 0.489 | 0.276 | -0.533
8 | CC(C)N1CC=CC23O[C@@H]4C=CCOC(=O)[C@@H]4[C@H]2C(=O)N(CCCO)[C@@H]3C1=O (stereo not given in full) | 1.49 | -0.223 | -0.932 | -0.373 | 0.731 | -0.18 | -0.123 | -0.196 | 1.47 | -0.381 | 1.05 | 2.17 (inactive) | -0.145 | -0.118 | 0.863 | 2.76 | 0.633 | 0.234 | -0.73 | 0.234
9 | [N-]=[N+]=NCc1ccccc1C[C@]1(C(N)=O)N=C(c2ccc(OCCCO)cc2)O[C@H]1c1ccccc1 | 1.45 | -2.07 | -1.1 | 0.637 | 0.784 | 0.0003 | 0.14 | 0.581 | 2.27 | 0.623 | 0.96 | -0.524 (inactive) | 0.073 | -0.1 | 0.82 | 2.67 | 0.525 | 0.976 | -1.03 | 0.533
10 | [N-]=[N+]=NCc1ccccc1[C@H]1OC(c2ccc(OCCCO)cc2)=N[C@@]1(CCS(=O)(=O)c1ccccc1)C(=O)NCC(O)CO (stereo not given in full) | 1.46 | -0.157 | -0.342 | 1.42 | 0.66 | 0.143 | 0.522 | 1.59 | 1.96 | 1.66 | 0.567 | 0.652 (inactive) | 0.11 | 0.0697 | 0.736 | 3.48 | 1.04 | 1.06 | -0.0485 | 0.939
